Shown are actives, neighbours in structure and some others; about 8% of the full set was active somewhere.
FMDV antiviral: blocks foot and mouth disease virus; FMDV antiviral cell-based qHTS; Potency, µM (doses to about 57.9 µM), inactives show top-dose activity change, negative = inhibition, hits mostly inhibitors; 410,000 compounds, 1.2% hits; calls by dose curve; tested in HEK293T cells; also: read-out not given here; potency is read from the fitted curve at half-maximal effect; % is scaled to controls: 0 for no effect and ±100 for the full control effect; nearly all actives have a fitted effect of over 45% in size
SARS PLP yeast: SARS-CoV PLP inhibition in yeast | S. cerevisiae expressing SARS-CoV PLpro, growth rescue | Potency, µM (top dose mostly 32.9 µM), for the others: top-dose activity, positive = growth rescue, hits mostly activators | 330,000 compounds, 0.19% hits | AID 485353; calls by dose curve; also: potency is read from the fitted curve at half-maximal effect; 0% is about no effect; nearly all actives have a fitted effect of over 55% in size
HCMV antiviral: inhibitors of human cytomegalovirus | activity change, negative = inhibition, % at 57.5 µM | 410,000 compounds, 4.5% hits | HFF cells, HCMV-luciferase reporter, 72 h; active compounds read low; in the data active = activity change below about -60%; inconclusive = no clear call, values can overlap the other calls; inactive = above about -39%; also: % is scaled to controls: 0 for no effect and ±100 for the full control effect
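Luciferase read-out from HCMV-luciferase-infected HFFs (MOI 1 PFU/cell) 72 h post infection at 37C; compounds added after 16 h cell attachment; activity normalized between buffer-only basal and Salinomycin (10uM) inhibitor controls.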
Lassa entry inh: blocks Lassa virus binding to or entry into cells. AID 540256. Lassa virus pseudotype entry inhibition, cell reporter. 300,000 compounds, 1.2% hits. Potency, µM (top dose mostly 37.9 µM), without a hit: top-dose activity change, negative = inhibition, hits mostly inhibitors; calls by dose curve; tested in HEK293 cells; also: potency is read from the fitted curve at half-maximal effect; % is scaled to controls: 0 for no effect and ±100 for the full control effect; nearly all actives have a fitted effect of over 50% in size
HCV inh: HCV inhibition; Huh7.5.1 HCVcc-Cre infection, luciferase reporter, 44 h; Potency, µM (titrated, usually from 41.8 µM), for the others: at the top dose activity change, negative = inhibition, most hits filed as inhibitors; 340,000 compounds, 3.4% hits; active = well fitted inhibition curve with a large enough effect; inconclusive = small, poorly fitted or top-dose-only effect, or another doubt; inactive = no such curve, though single readings can be large or run the other way; also: potency is read from the fitted curve at half-maximal effect; % is scaled to controls: 0 for no effect and ±100 for the full control effect
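Cells seeded at 1,000/well and cultured 4 h, then compounds added followed by HCVcc-Cre virus (~0.5 moi). After 44 h further culture, luciferase substrate was added, plates held 15 min at room temperature, and luminescence read for 15 sec.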
Marburg entry inh: inhibitors of Marburg virus binding or cell entry; Marburg virus pseudotyped entry inhibition, cell reporter; Potency, µM (doses to about 37.8 µM), for the others: at the top dose activity change, negative = inhibition, hits mostly inhibitors; 300,000 compounds, 1.8% hits; calls by dose curve; tested in HEK293 cells; also: potency is read from the fitted curve at half-maximal effect; % is scaled to controls: 0 for no effect and ±100 for the full control effect
An asterisk follows results filed as active; u = inconclusive; x = no result given; [ ] = dose if it differs, or a comment.

SMILES	FMDV antiviral	SARS PLP yeast	HCMV antiviral	Lassa entry inh	HCV inh	Marburg entry inh
Cn1nnnc1Sc1ncnc2scc(-c3ccccc3)c12	22µM*	1%	-67*	u	-3%	7.1µM*
O=C(C1CC(c2ccc(F)cc2)=NO1)N1CCCc2ccccc21 (stereo not given)	-19%	-3%	9	-7%	-30%	u
COC(=O)NCC(c1ccco1)N1CCN(c2ccc(F)cc2)CC1 (stereo not given)	3%	-7%	-14	-28%	28%	1%
CNC(=S)Nc1cccc(S(=O)(=O)NCc2ccco2)c1	57%	-1%	3	26%	-7%	3%
Cc1ccc2onc(CNC(=O)NCc3ccccc3)c2c1	29%	x	7	-19%[46.1 µM]	x	x
Cn1cnnc1Sc1ccc(CN2CCOc3ccc(C4=Cc5ccccc5CC4)cc3C2)o1	20%	x	x	x	x	x
CCOc1ccccc1CN1CCNC(=O)C1CC(=O)N(C)Cc1cnccn1 (stereo not given)	-5%	16%	-21	2%	19%	10%
O=C(NCc1ccccc1)C1=C[C@@H](c2csc3ccccc23)C[C@@H](OCc2ccc(CO)cc2)O1	3%	-2%	-98*	x	u	x
Cc1ccc2[nH]c3c(NCc4ccco4)ncnc3c2c1	-10%	-3%	-94*	-28%	11µM*	10µM*
COC(=O)c1ccccc1NC(=O)CCCOc1cc(=O)n(C)c2ccccc12	-24%	x	-99*	x	x	x
CC(C)Cn1c(N)c(C(=O)CSc2ncccn2)c(=O)n(C)c1=O	-17%	-2%	-36	14%[46.1 µM]	2%	-21%
CCOc1ccc(NC(=O)CC2C(=O)N(c3ccc(OC)cc3)C(=O)N2CCc2cccs2)cc1 (stereo not given)	5%	-1%	-27	7.3µM*	-21%	u
CCc1c(C)nc2ncnn2c1N1CCN(S(=O)(=O)c2ccc(OC)cc2)CC1	-30%	-1%	-72*	u	1.8µM*	u
Oc1ccccc1Nc1nc(-c2ccccc2)c2cc(Cl)ccc2n1	22%	x	-27	1%[46.1 µM]	x	4%[46.1 µM]
Cc1cc(C(=O)CSc2ncn[nH]2)c(C)n1-c1cccc(S(=O)(=O)N2CCOCC2)c1	28µM*	-4%	-29	0%	u	u
Cc1cccc(NC(=O)CSc2nc3c([nH]c4ccccc43)c(=O)n2C)c1	17%	0%	34	u	-14%	x
Cc1ccc(C(=O)O/N=C(\N)c2cccc([N+](=O)[O-])c2)cc1	-21%	-11%	33	u	2%	0%
Cc1ccc(NC(=O)c2cnccn2)c(OC(F)F)c1	20%	-4%	-14	5%	13µM*	-3%
CCCCNC(=O)C(NC(=O)c1ccc2ccccc2c1)C(=O)c1ccccc1 (stereo not given)	5%	x	-64*	x	x	x
OC[C@@H]1CN(Cc2ccc(-c3ccccc3)cc2)C[C@H](n2cnc3c(NCc4ccc(F)cc4)ncnc32)O1	28µM*	x	-85*	x	x	x
CCc1nc2ccc(C(=O)Nc3ccc4c(c3)OCO4)cc2nc1CC	49%	-1%	-31	-17%	2µM*	10%
COc1cccc(N2C(=O)C(O)=C(C(C)=O)[C@@H]2c2ccc(OC)c(OC)c2)c1	x	x	x	x	x	7%
CCCCNC(=O)C1c2cc(OC)c(OC)cc2C(=O)N(C)C1c1cccs1 (stereo not given)	0%	-2%	-12	4%[46.1 µM]	0%	7%[46.1 µM]
CCN(CC)C(=O)C(=O)c1cn(CCOc2ccccc2)c2ccccc12	-4%	1%	u	-9%[46.1 µM]	-14%	u
Cc1nc(N2CCN(C(=O)CCC(=O)O)CC2)c2c(C)c(C)sc2n1	x	-2%	43	-7%	30%	12%
SMILES	FMDV antiviral	SARS PLP yeast	HCMV antiviral	Lassa entry inh	HCV inh	Marburg entry inh
Cc1c(-c2ccccc2)oc2c(C(=O)N3CCN(c4ccc([N+](=O)[O-])cc4)CC3)cccc2c1=O	-25%	-17%	-61*	-1%	-27%	-27%
Clc1ccc(-c2c[n+](Cc3ccc(Cl)cc3Cl)c3n2CCCCC3)cc1	-13%	1%	-102*	x	-22%	x
COc1cccc(C2CC(c3cccs3)=NN2C(=O)c2ccco2)c1O (stereo not given)	-17%	-5%	-38	-22%	14µM*	22%[46.1 µM]
O=C1/C(=C/c2cccnc2)CCc2c1[nH]c1ccccc21	37%	-3%	-76*	-22%	-29%	u
COc1ccc(COC(=O)N/N=C2\C[C@@H](O)[C@@H](O)[C@@H]3[C@@H]4C(=O)N(Cc5ccccc5)C(=O)[C@@H]4CC[C@H]23)cc1	x	x	x	x	x	-25%[14.2 µM]
COC(=O)CNC(c1ccccc1)c1cc(Cl)ccc1NC(=O)c1cccc(Cl)c1 (stereo not given)	0%	-28%	31	9%	-25%	10µM*
Cn1cccc1/C=C1\SC(=Nc2ccc(O)cc2)NC1=O	36%	0%	-77*	x	u	x
CCOC(=O)c1ccc(NC(=O)CC2C(=O)N(c3ccc(F)cc3)C(=O)N2CCC(C)C)cc1 (stereo not given)	u	-21%	13	u	3%	26µM*
CC(=C/c1ccccc1)/C=N/NC(=O)c1ccccn1	u	-4%	7	u	1%	u
COc1cccc(NC(=O)c2ccc(-c3nc(COc4ccccc4)c(C)o3)cc2)c1	u	x	-66*	1%[46.1 µM]	x	x
C/C=C/c1ccc(OCC(O)CN(C)Cc2ccc(SC)cc2)c(OC)c1 (stereo not given)	-11%	-4%	-102*	x	-21%	x
CC(=O)c1ccc(NC(=O)COC(=O)c2c3c(nc4ccccc24)/C(=C\c2cccs2)CCC3)cc1	u	10%	u	u	u	8.9µM*
Cc1ccc(S(=O)(=O)N2[C@@H](Cc3ccccc3)CO[C@H]2CC(=O)c2cccs2)cc1	6%	x	44	x	x	x
CCCN(CCC)C(=O)Cn1c(=O)n(-c2ccc(CC)cc2)c(=O)c2c3c(sc21)CCC3	-16%	x	-14	8%[46.1 µM]	x	8%[46.1 µM]
COc1ccc(OC)c(/C=C/C(=O)OCC(=O)Nc2nnc(-c3ccccc3)o2)c1	4%	1%	u	x	-6%	x
COc1ccc(C)cc1N1C(=N)/C(=C2/Nc3ccccc3S2)C(c2ccccc2)C1=O (stereo not given)	25µM*	-10%	114	-1%	13%	u
COc1ccc(-c2cc(C(=O)Nc3cc(Br)ccc3O)no2)cc1	47%	-1%	-8	3%	15%	-14%
COc1ccccc1C(=O)NC(=O)COC(=O)c1cccc(OC(F)F)c1	-14%	0%	-24	0%	1%	3%
COc1ccc(OC)c([C@H]2/C(=C(\O)c3ccc(C)cc3)C(=O)C(=O)N2Cc2ccco2)c1	x	x	x	x	x	-24%[46.1 µM]

Screens (PubChem)
